Screening results (PubChem)
TDP1 cell noCPT – qHTS for Inhibitors of human tyrosyl-DNA phosphodiesterase 1 (TDP1): qHTS in cells in absence of CPT | 420,000 tested, 15% active | AID 686978, 2013 | Potency, µM (titrated, usually from 46.2 µM), inactives show at the top dose activity change, negative = growth inhibition, hits mostly inhibitors | DT40 Tdp1-/- hTDP1 cells, no CPT, ATP luminescence, 48 h; further: potency means the concentration at half of the fitted maximal effect; on the % scale 0 is the no-effect control and ±100 the full control effect; nearly all actives have a fitted effect of over 55% in size
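Growth kinetics read by CellTiter-Glo luminescence after ≥48 hr at 37 °C. Cells: DT40 Tdp1-/- stably carrying human TDP1, 400 per well, compound exposure in the absence of CPT (DMSO vehicle).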
HepG2 viability – kills HepG2 cells in TGF-b inhibitor counter-screen | AID 588856 | Potency, µM (highest dose often 46.1 µM), inactives show top-dose activity change, negative = cytotoxicity, actives largely listed as cytotoxic | 410,000 tested, 0.76% active | HepG2 CAGA-GFP viability, ATP luminescence, 18 h; further: potency means the concentration at half of the fitted maximal effect
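HepG2 CAGA-GFP cells (1000/well, DMEM with 1% FBS) received compound, then TGF-beta at 500 pg/mL final, and were incubated 18 hours at 37 degrees C. Viability was read by CellTiter-Glo luminescence. Media-only wells were set as complete cell-killing and DMSO as no toxicity.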
TGFb inhibitor – inhibitors of TGF-b signaling; HepG2 CAGA-GFP TGF-b/SMAD3 reporter, GFP fluorescence, 18 h; TGF-beta stimulated, 500 pg/mL final; Potency, µM (highest dose often 46.1 µM), inactives show at the top dose activity, negative = inhibition, hits mostly inhibitors; 410,000 tested, 1.2% active; AID 588855; further: potency means the concentration at half of the fitted maximal effect; on the % scale 0 is the no-effect control and ±100 the full control effect; nearly all actives have a fitted effect of over 65% in size
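HEPG2 CAGA-GFP, 1000 cells/well; 2 h settle, 37 C; cpd via pin tool; TGF-b 500 pg/mL final; 18 h, 37 C; GFP imaging ex488/em500-530; %Activity normalised to -TGF-b and +DMSO controls; CRC fit, curve class.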
DT40 TDP1 CPT – growth inhibition of DT40 Tdp1-/-;hTDP1 cells with camptothecin (screen for TDP1 inhibitors) | chicken DT40 Tdp1-/-;hTDP1 cells + 20 nM CPT, ATP luminescence, 48 h | Potency, µM (top dose mostly 46.2 µM), for inactives: top-dose activity change, negative = growth inhibition, hits mostly inhibitors | 420,000 tested, 12% active | AID 686979; further: potency means the concentration at half of the fitted maximal effect; on the % scale 0 is the no-effect control and ±100 the full control effect; nearly all actives have a fitted effect of over 55% in size
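Cell growth measured by CellTiter-Glo luminescence after a minimum 48 h, 37 C compound exposure with 20 nM CPT in Tdp1-knockout DT40 cells stably expressing hTDP1, seeded 400/well; qHTS titration format.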
TDP1 block – TDP1 (human) enzyme inhibition | recombinant TDP1, AlphaScreen DNA substrate cleavage | 350,000 tested, 0.28% active | Potency, µM (top dose mostly 130 µM), without a hit: at the highest dose activity change, negative = inhibition, actives largely listed as inhibitors; further: potency means the concentration at half of the fitted maximal effect; on the % scale 0 is the no-effect control and ±100 the full control effect; nearly all actives have a fitted effect of over 40% in size
Target sequence (Q9NUW8 whole entry, looked up): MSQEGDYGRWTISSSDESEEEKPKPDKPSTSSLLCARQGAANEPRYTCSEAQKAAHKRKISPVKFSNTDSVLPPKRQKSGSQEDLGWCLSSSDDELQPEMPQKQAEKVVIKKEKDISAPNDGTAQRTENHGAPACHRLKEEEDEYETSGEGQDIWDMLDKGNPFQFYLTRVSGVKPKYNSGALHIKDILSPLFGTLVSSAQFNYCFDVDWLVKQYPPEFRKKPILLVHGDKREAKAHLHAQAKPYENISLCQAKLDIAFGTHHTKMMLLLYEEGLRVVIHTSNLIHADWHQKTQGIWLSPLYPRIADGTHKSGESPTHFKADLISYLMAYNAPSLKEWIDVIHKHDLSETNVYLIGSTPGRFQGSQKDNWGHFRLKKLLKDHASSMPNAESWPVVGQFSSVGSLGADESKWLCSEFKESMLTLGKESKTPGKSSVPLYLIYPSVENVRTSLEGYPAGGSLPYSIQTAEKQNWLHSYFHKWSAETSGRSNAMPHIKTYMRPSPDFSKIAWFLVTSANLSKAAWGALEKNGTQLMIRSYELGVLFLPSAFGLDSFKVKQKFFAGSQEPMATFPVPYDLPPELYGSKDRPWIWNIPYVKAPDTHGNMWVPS
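E. coli-derived human Tdp1, 1 nM final. Cpd preinc 15 min RT; substrate 15 nM final, 5 min RT; AS bead mix 10 ug/ml final, 10 min RT. Signal loss = tyrosine-FITC cleavage. No-enzyme wells = max signal.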
IL1B secr inh – inhibitors of inflammasome signaling (IL-1 beta secretion) | AID 743279 | THP-1 LPS/ATP IL-1B secretion, AlphaLISA, 16 h; stronger effect = lower value | 360,000 tested, 4.7% active | activity change, % at 57.5 µM; in the data active means activity change below about -50%; inconclusive means mostly about -30% to -49%; further: on the % scale 0 is the no-effect control and ±100 the full control effect
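THP-1 cells pretreated 1 hr with compounds (up to 57.5 uM final), then stimulated with LPS (250 ng/mL final) plus ATP (1.25 mM final); secreted IL-1B measured by AlphaLISA after 16 hr, decreased signal indicating inhibition.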
Active calls of the source: *; ? = inconclusive; nt = no result shown; [ ] = remark or other dose. The list is not random: actives were taken first. Their share in the collection is about 18%. Unless noted, the call rests on the fitted dose curve; in most records, active means well fitted curve in the direction sought with a large enough effect; inconclusive means small, poorly fitted or top-dose-only effect, or another doubt; inactive means no such curve, though single readings can be large; an effect the other way counts as inactive or inconclusive.

SMILES	TDP1 cell noCPT	HepG2 viability	TGFb inhibitor	DT40 TDP1 CPT	TDP1 block	IL1B secr inh
CCCN1C(=O)c2[nH]nc(-c3ccc(F)cc3)c2C1c1ccc(O)c(OCC)c1 (configuration not stated)	?	-36%	-10%	?	0%	nt
O=C(c1ccco1)N1N=C(c2ccc3nccnc3c2)CC1c1ccccc1 (configuration not stated)	18µM*	-19%	-4%	?	5%	-27
O=C(NC(=O)c1c(F)cccc1F)Nc1cccc(Oc2ncc(Cl)cn2)c1	5.8µM*	-19%	?	?	nt	0
O=C(Nc1ccccc1)c1ccc[n+](Cc2ccc([N+](=O)[O-])cc2)c1	2%	1%	6%	0%	-5%	-59*
CCN1CCN(c2ccc(NC(=O)COc3ccc(Cl)cc3C)cc2)CC1	?	-11%	6%	18µM*	3%	-11
O=S(=O)(NCc1cccnc1)c1ccc2ccccc2c1	21µM*	-8%	1%	?	4%[0.0935 µM]	0
CCOC(=O)c1nc(N)c(C(=O)OCC)[nH]1	29µM*	3%	?	?	-1%	2
CCc1cccc(NC(=O)CSc2ncc3c(n2)-c2ccccc2N(CC)S3(=O)=O)c1	-30%	-10%	?	-32%	0%	nt
Cc1cc(CNC(=O)C(C)n2cc([N+](=O)[O-])cn2)c2ccccc2n1 (configuration not stated)	21µM*	-8%	-9%	?	5%	13
COc1ccc(-c2cc(-c3nnc(COC(=O)c4ccc(O)cc4)o3)c3ccccc3n2)cc1OC	10µM*	-7%	0%	?	-1%	?
Cc1csc(CNc2ncnc3ccc(-c4ccccc4Cl)cc23)c1	nt	-17%	-21%	nt	2%	nt
Cc1ccc(CCNC(=O)c2cc(Nc3ccc(C)c(C)c3)nc3ccccc23)cc1	?	-37%	-3%	-21%	3%	nt
COc1ccc(Cl)cc1NC(=O)NC(C)c1ccncc1 (configuration not stated)	?	-75%	2%	7%	4%	-8
COc1cc(NS(=O)(=O)c2ccc(N)cc2)nc(C)n1	8%	nt	nt	1%	nt	nt
O=S(=O)(c1ccc(C2CCCCC2)cc1)N1CCCC1	?	-25%	3%	?	-5%	-65*
CC1CCCCN1C(=O)c1ccc2c(c1)N(Cc1cccc(Cl)c1)C(=O)c1ccccc1S2=O (configuration not stated)	21µM*	-29%	?	?	4%	nt
CCCCCN(C(=O)CCC(=O)OC(C)C(=O)NCc1ccccc1)c1c(N)n(CCCC)c(=O)[nH]c1=O (configuration not stated)	-2%	-7%	4%	3%	-5%	-13
O=C(c1ccc2[nH]c(=O)c(=O)[nH]c2c1)N1CCN(Cc2ccccc2)CC1	5%	7%	8%	9%	0%	32
CCNS(=O)(=O)c1ccc(S(=O)(=O)N(Cc2ccccn2)C2CCCCC2)cc1	-26%	-24%	-29%	-29%	3%	-10
O=C(Nc1ccncc1)Nc1cccc(Cl)c1	-23%	-24%	-12%	?	2%[56.1 µM]	-12
C=C(C)C1Cc2c(C)nn(-c3nc(C)cc(C)n3)c2C1 (configuration not stated)	4.6µM*	-5%	?	2.3µM*	8%	-11
COc1ccccc1C1CN(CCNC(=O)c2ccccc2Cl)Cc2ccccc2O1 (configuration not stated)	-7%	nt	nt	23%[9.04 µM]	nt	nt
O=C(NCCCCN1CCOCC1)c1cc2ccccc2o1	nt	nt	nt	nt	8%	nt
COc1ccc2c(c1)[C@H]1[C@H](CO2)[C@H](c2ccccc2)[C@]2(C)C(=O)Nc3ccccc3C(=O)N12	?	0%	-14%	?	3%	?
COc1cc(C)ccc1N(CCCN1C(=O)c2cccc3cccc(c23)C1=O)C(=O)c1cccs1	9.2µM*	-4%	50%	9.2µM*	5%	-7
SMILES	TDP1 cell noCPT	HepG2 viability	TGFb inhibitor	DT40 TDP1 CPT	TDP1 block	IL1B secr inh
CSc1nc2ccc(NC(=O)c3nn(C(C)C)c(=O)c4ccccc34)cc2s1	?	-6%	-18%	18µM*	3%	-52*
COc1ccc(C(C(=O)NCc2ccccc2)N(Cc2cccnc2)C(=O)c2snc(C(N)=O)c2N)cc1OC (configuration not stated)	-10%	1%	18%	-4%	nt	0
Cc1onc(-c2c(Cl)cccc2Cl)c1C(=O)ONC(=O)c1ccccc1	-10%	-39%	-8%	1%	3%	25
CCCc1c(-c2ccc(F)cc2)ncn1Cc1ccccc1OC	2.1µM*	nt	nt	1.6µM*	nt	-5
Cc1ccc(C(=O)NC(=S)Nc2ccc(NC(=O)c3cccs3)cc2)cc1[N+](=O)[O-]	3.7µM*	1%	0%	8.2µM*	4%	12
COC(=O)c1ccccc1S(=O)(=O)N(Cc1ccco1)Cc1cc2cc(OC)ccc2[nH]c1=O	18µM*	-5%	-6%	?	-1%	14
Cc1ccc(C)c(OCCC(=O)OCC(=O)NCCc2ccc(S(N)(=O)=O)cc2)c1	1%	1%	0%	3%	3%	9
O=C(COC(=O)C1(c2ccc(F)cc2)CCCC1)NCc1ccc2c(c1)OCO2	?	-37%	?	?	0%	-4
C[C@@H]1CC[C@]2(C(=O)O)CC[C@]3(C)C(=CCC4[C@@]5(C)C[C@@H](O)[C@H](O)[C@@](C)(CO)C5CC[C@]43C)C2[C@H]1C (some centres not stated)	nt	nt	nt	nt	6%	nt
COC(=O)[C@@H](NC(=O)O[C@@H]1C(=O)c2ccc(OC)cc2O[C@H]1c1ccc2c(c1)OCO2)C(C)C	nt	nt	nt	nt	12%	nt
CCCCCCCCCCCCC/C=C/C(O)C(COP(=O)(O)OCCN)NC(=O)CCCCCCCCCCCCCCCCC (configuration not stated)	nt	nt	nt	nt	7%	nt
O=C(NCc1ccccc1)C1c2ccccc2OCC(=O)N1Cc1ccccc1 (configuration not stated)	12µM*	nt	nt	?	nt	-15
CCn1c(-c2ccc(C(C)(C)C)cc2)n[nH]c1=S	8.2µM*	-20%	-18%	15µM*	6%	-4
Cc1ccc(NC(=O)N2CCCCCC2)c(C)c1	-2%	6%	8%	-21%	4%[56.1 µM]	-16
CN1CCCC1CCNc1ccc2oc3ccccc3c(=O)c2c1 (configuration not stated)	?	-16%	-10%	?	nt	-79*
